Measurements taken from PubChem BioAssay (EPA / NIEHS).
Inconclusive results are not listed. Activity calls are given as the source filed them. The calls were made as follows, unless noted: active = hit-call score of the fitted dose curve at least 0.9, where 1 is the maximum; inactive = score below 0.9.

Tests used:
[1] = BSK_3C_Proliferation: Cell Proliferation Assessment in the BioMAP Diversity Plus: 3C Assay (AID 2283006); details: primary human endothelial cells (HUVEC)
Procedure, shortened: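 Read-out is total protein by SRB absorbance at 560 nm, taken as a proxy for relative cell number. Primary human umbilical vein endothelium cultured below confluence was dosed for 48 h, TCA-fixed and SRB-stained; curves were fitted bidirectionally versus DMSO.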

[2] = biological target: Nuclear receptor subfamily 1 group I member 2 (Homo sapiens) (UniProt O75469); assay: ATG_PXR_TRANS: Attagene TRANS-FACTORIAL HepG2 Assay for human Pregnane X Receptor (PXR) (AID 2283008; active = hit-call score of the fitted dose curve at least 0.9, where 1 is the maximum)
Sequence of Nuclear receptor subfamily 1 group I member 2 (Homo sapiens) (O75469 whole entry, looked up, the tested form may be a part): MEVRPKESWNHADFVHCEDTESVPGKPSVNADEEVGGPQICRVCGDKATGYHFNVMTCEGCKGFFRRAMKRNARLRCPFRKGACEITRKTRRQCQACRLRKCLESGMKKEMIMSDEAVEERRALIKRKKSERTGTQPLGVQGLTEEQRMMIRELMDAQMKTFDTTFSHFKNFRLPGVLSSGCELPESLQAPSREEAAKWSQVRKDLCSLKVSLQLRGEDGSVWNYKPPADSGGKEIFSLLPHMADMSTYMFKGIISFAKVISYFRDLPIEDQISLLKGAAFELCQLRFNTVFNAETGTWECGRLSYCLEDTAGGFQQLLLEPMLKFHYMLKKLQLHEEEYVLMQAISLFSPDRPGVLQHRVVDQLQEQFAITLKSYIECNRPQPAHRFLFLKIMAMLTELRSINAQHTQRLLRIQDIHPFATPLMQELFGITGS
Procedure, shortened: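 HepG2 cells transiently transfected with multiple reporter units, here a PXR-GAL4 chimera driving a GAL4-UAS reporter; 24 h compound exposure. Reporter mRNA measured by RT-PCR, FAM labelling and capillary electrophoresis; gain of signal fitted against DMSO baseline.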

[3] = biological target: human RAR-related Orphan Receptor gamma (RORg), RORC (gene 6097) (UniProt P51449); assay: ATG_RORg_TRANS: Attagene TRANS-FACTORIAL HepG2 Assay for human RAR-related Orphan Receptor gamma (RORg) (AID 2283011; active = hit-call score of the fitted dose curve at least 0.9, where 1 is the maximum)
Sequence of human RAR-related Orphan Receptor gamma (RORg), RORC (gene 6097) (P51449 whole entry, looked up, the tested form may be a part): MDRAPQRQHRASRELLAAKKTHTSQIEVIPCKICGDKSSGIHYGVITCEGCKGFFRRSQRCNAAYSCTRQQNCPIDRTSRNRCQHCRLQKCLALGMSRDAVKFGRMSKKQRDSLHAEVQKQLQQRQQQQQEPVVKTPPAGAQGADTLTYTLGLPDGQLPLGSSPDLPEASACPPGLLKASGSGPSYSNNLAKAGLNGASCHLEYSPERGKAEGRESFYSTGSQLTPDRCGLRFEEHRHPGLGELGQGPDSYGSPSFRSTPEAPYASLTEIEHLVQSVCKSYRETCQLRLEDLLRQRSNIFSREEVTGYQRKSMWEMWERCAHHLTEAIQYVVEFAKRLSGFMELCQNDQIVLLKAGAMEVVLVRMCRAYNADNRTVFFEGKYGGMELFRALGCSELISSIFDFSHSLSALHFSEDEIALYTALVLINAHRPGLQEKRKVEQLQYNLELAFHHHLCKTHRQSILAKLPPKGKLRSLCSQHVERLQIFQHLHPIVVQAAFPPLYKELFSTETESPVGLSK
Procedure, shortened: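 Reporter transcripts from a transfected RORg-GAL4 chimera in HepG2 cells were quantified 24 h after dosing by RT-PCR, 6-FAM labelling, HpaI digestion and capillary electrophoresis; increases over DMSO baseline were fitted.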

[4] = biological target: human Retinoid X Receptor beta (RXRb), RXRB (gene 6257) (UniProt P28702); assay: ATG_RXRb_TRANS: Attagene TRANS-FACTORIAL HepG2 Assay for human Retinoid X Receptor beta (RXRb) (AID 2283013; active = hit-call score of the fitted dose curve at least 0.9, where 1 is the maximum)
Sequence of human Retinoid X Receptor beta (RXRb), RXRB (gene 6257) (P28702 whole entry, looked up, the tested form may be a part): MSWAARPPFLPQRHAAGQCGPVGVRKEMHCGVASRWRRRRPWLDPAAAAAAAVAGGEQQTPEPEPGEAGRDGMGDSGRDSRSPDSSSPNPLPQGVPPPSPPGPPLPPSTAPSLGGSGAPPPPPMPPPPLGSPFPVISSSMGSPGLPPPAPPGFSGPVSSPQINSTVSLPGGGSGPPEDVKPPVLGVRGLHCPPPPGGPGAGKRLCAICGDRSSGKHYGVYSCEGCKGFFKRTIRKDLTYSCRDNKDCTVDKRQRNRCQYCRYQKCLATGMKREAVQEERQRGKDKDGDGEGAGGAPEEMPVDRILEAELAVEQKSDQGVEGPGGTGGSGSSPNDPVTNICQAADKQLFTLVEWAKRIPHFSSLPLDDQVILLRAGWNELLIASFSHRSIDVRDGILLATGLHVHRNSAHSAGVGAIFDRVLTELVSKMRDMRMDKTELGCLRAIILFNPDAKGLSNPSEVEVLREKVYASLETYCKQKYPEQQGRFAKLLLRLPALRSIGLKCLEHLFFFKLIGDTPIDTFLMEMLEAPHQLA
Procedure, shortened: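 Transfect HepG2 with GAL4-UAS multi-reporter constructs (chimeric NR-Gal4, TRANS format); dose compound 24 h; isolate RNA, RT-PCR, FAM primer extension, HpaI digest; quantify by capillary electrophoresis; positive direction vs DMSO.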

[5] = biological target: human Thyroid Receptor alpha (THRa1), THRA (gene 7067) (UniProt P10827); assay: ATG_THRa1_TRANS: Attagene TRANS-FACTORIAL HepG2 Assay for human Thyroid Receptor alpha (THRa1) (AID 2283014; active = hit-call score of the fitted dose curve at least 0.9, where 1 is the maximum)
Sequence of human Thyroid Receptor alpha (THRa1), THRA (gene 7067) (P10827 whole entry, looked up, the tested form may be a part): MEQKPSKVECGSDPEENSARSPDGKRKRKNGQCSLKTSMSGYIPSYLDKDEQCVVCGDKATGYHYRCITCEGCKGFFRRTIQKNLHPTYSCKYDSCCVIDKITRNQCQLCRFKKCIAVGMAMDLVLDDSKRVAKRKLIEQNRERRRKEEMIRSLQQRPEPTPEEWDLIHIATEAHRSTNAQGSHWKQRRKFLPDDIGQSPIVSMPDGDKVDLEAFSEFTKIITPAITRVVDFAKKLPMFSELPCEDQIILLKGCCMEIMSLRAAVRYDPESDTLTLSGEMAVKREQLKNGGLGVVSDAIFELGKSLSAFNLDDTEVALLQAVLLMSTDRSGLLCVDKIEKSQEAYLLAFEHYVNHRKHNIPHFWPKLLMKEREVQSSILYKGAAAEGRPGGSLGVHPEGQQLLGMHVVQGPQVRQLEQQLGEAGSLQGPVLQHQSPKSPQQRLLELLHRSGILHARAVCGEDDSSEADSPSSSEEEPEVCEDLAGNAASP
Procedure, shortened: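 Transcripts from GAL4-UAS-driven reporters, measured after 24 h compound exposure by RT-PCR plus capillary electrophoresis of 6-FAM-labeled fragments, were fitted for gain of signal relative to DMSO. Cells: transiently transfected HepG2 expressing NR-Gal4 chimeras.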

[6] = read-out: E-selectin (Homo sapiens) (UniProt P16581); assay: BSK_3C_Eselectin: BioMAP Diversity Plus: 3C Assay for Eselectin Biomarker Activity (AID 2283015); details: primary human endothelial cells (HUVEC); actives raise or lower the signal;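 also: cell surface E-selectin protein quantified by ELISA 24 h after dosing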
Procedure, shortened: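 E-selectin ELISA readout, fitted bidirectionally relative to DMSO, taken 24 h post-dosing in HUVEC cultures of the 3C system. Overt cytotoxicity tracked with sulforhodamine B staining of parallel wells.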

[7] = read-out: Interleukin-1 alpha (IL1a), IL1A (gene 3552); assay: BSK_BE3C_IL1a: BioMAP Diversity Plus: BE3C Assay for Interleukin-1 alpha (IL1a) Biomarker Activity (AID 2283016); details: primary human bronchial epithelial cells; actives raise or lower the signal
Procedure, shortened: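 BE3C primary human bronchial epithelium; cpd 24 h; IL-1a by ELISA; bidirectional fit vs DMSO; parallel SRB (0.1% SRB, 10% TCA fix, 560 nm) for cytotoxicity.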

[8] = read-out: Monocyte Chemoattractant Protein-1 (MCP1), CCL2 (gene 6347); assay: BSK_3C_MCP1: BioMAP Diversity Plus: 3C Assay for Monocyte Chemoattractant Protein-1 (MCP1) Biomarker Activity (AID 2283017); details: primary human endothelial cells (HUVEC); actives raise or lower the signal
Procedure, shortened: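 MCP-1 was measured by ELISA 24 h after dosing in primary HUVEC 3C cultures and fitted in both directions relative to DMSO; cytotoxicity was checked by SRB total-protein staining in parallel wells.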

[9] = read-out: Monocyte Chemoattractant Protein-1 (MCP1), CCL2 (gene 6347); assay: BSK_4H_MCP1: BioMAP Diversity Plus: 4H Assay for Monocyte Chemoattractant Protein-1 (MCP1) Biomarker Activity (AID 2283018); details: primary human endothelial cells (HUVEC); actives raise or lower the signal
Procedure, shortened: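 ELISA read-out of MCP-1 from human vascular endothelial primary cells taken at 24 hours after compound exposure. Activity was fitted in both directions relative to DMSO, which served as negative control.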

[10] = read-out: Interleukin-8 (IL8), CXCL8 (gene 3576); assay: BSK_3C_IL8: BioMAP Diversity Plus: 3C Assay for Interleukin-8 (IL8) Biomarker Activity (AID 2283020); details: primary human endothelial cells (HUVEC); actives raise or lower the signal
Procedure, shortened: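 ELISA read-out of IL-8 from human umbilical vein endothelium, measured 24 h after chemical dosing. Activity is expressed relative to DMSO negative control, with both increases and decreases fitted.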

[11] = read-out: Monokine induced gamma interferon (MIG), CXCL9 (gene 4283); assay: BSK_3C_MIG: BioMAP Diversity Plus: 3C Assay for Monokine induced gamma interferon (MIG) Biomarker Activity (AID 2283021); details: primary human endothelial cells (HUVEC); actives raise or lower the signal
Procedure, shortened: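 Read-out is ELISA detection of MIG on human umbilical vein endothelial cells, taken 24 h after dosing. Gain or loss of signal was scored relative to DMSO controls using bidirectional curve fitting.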

[12] = biological target: Retinoic acid receptor RXR-alpha (Homo sapiens) (UniProt P19793); assay: ATG_RXRa_TRANS: Attagene TRANS-FACTORIAL HepG2 Assay for human Retinoid X Receptor alpha (RXRa) (AID 2283012; active = hit-call score of the fitted dose curve at least 0.9, where 1 is the maximum)
Sequence of Retinoic acid receptor RXR-alpha (Homo sapiens) (P19793 whole entry, looked up, the tested form may be a part): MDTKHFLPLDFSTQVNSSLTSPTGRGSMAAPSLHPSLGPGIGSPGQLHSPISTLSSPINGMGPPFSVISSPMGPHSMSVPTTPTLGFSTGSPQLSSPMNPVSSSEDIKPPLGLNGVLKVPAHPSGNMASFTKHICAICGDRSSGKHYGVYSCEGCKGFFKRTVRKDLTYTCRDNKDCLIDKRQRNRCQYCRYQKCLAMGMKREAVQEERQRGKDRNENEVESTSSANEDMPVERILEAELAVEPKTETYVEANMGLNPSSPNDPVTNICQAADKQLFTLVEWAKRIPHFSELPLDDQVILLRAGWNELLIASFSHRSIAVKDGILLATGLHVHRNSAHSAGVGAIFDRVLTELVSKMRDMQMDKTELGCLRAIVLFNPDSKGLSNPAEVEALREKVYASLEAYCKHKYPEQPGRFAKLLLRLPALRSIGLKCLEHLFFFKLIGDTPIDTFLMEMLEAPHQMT
Procedure, shortened: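 Transient transfection of human HepG2 with multiple GAL4-UAS reporter constructs; 24 h compound exposure; total RNA isolated, reverse-transcribed, PCR-amplified, 6-FAM labelled, HpaI-cut, resolved by capillary electrophoresis. Positive-direction fit versus DMSO.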

[13] = read-out: Human Leukocyte Antigen - DR isotype (HLADR), HLA-DRA (gene 3122); assay: BSK_3C_HLADR: BioMAP Diversity Plus: 3C Assay for Human Leukocyte Antigen - DR isotype (HLADR) Biomarker Activity (AID 2283019); details: primary human endothelial cells (HUVEC); actives raise or lower the signal
Procedure, shortened: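 Bidirectional fitting against DMSO was applied to the HLA-DR ELISA signal from human umbilical vein endothelial cells, 24 h post-dose. Cytotoxicity came from parallel SRB total-protein staining; 3C proliferation was counted by SRB at 48 h.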

[14] = biological target: Peroxisome proliferator-activated receptor gamma (Homo sapiens) (UniProt P37231); assay: ATG_PPARg_TRANS: Attagene TRANS-FACTORIAL HepG2 Assay for human Peroxisome Proliferator-activated Receptor-gamma (PPARg) (AID 2283007; active = hit-call score of the fitted dose curve at least 0.9, where 1 is the maximum)
Sequence of Peroxisome proliferator-activated receptor gamma (Homo sapiens) (P37231 whole entry, looked up, the tested form may be a part): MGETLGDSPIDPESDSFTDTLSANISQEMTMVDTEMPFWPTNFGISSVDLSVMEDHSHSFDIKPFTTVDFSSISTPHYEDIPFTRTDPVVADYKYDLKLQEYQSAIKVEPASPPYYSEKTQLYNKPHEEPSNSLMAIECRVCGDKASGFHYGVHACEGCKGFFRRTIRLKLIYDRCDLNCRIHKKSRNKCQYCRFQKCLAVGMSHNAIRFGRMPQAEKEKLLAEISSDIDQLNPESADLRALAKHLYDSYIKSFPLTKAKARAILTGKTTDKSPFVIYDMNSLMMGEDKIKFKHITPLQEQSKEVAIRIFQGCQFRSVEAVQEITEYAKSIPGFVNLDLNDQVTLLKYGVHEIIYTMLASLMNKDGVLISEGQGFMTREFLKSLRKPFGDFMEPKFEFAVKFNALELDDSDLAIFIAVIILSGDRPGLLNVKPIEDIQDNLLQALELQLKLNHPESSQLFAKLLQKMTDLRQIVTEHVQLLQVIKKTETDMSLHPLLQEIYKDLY
Procedure, shortened: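 After 24 h of chemical exposure, transfected HepG2 cells carrying PPARγ-Gal4 chimera reporter constructs are lysed for RNA. Reporter transcripts are measured by RT-PCR and capillary electrophoresis with fluorescent labelling, and gain of signal is fitted versus DMSO.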

[15] = biological target: human RAR-related Orphan Receptor beta (RORb), RORB (gene 6096) (UniProt Q92753); assay: ATG_RORb_TRANS: Attagene TRANS-FACTORIAL HepG2 Assay for human RAR-related Orphan Receptor beta (RORb) (AID 2283010; active = hit-call score of the fitted dose curve at least 0.9, where 1 is the maximum)
Sequence of human RAR-related Orphan Receptor beta (RORb), RORB (gene 6096) (Q92753 whole entry, looked up, the tested form may be a part): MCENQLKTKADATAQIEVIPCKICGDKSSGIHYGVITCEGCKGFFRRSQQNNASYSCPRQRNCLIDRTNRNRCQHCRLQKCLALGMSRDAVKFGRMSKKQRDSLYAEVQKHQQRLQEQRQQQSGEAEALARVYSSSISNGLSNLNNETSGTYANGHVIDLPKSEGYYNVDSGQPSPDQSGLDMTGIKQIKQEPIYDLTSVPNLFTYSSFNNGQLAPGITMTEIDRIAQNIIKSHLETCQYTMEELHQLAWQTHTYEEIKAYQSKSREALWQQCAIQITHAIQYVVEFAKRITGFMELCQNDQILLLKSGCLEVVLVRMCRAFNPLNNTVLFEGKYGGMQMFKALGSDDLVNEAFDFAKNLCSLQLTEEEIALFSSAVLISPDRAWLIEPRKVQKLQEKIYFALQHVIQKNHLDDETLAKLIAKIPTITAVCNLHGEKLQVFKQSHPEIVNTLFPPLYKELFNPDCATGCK
Procedure, shortened: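 Readout is reporter-gene mRNA induction, detected as fluorescence after RT-PCR and capillary electrophoresis, fitted for gain of signal against DMSO controls. Transiently transfected HepG2 liver cells carrying GAL4-UAS reporter constructs were treated for 24 hours.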

[16] = biological target: human Vitamin D Receptor (VDR), VDR (gene 7421) (UniProt P11473); assay: ATG_VDR_TRANS: Attagene TRANS-FACTORIAL HepG2 Assay for human Vitamin D Receptor (VDR) (AID 2283022; active = hit-call score of the fitted dose curve at least 0.9, where 1 is the maximum)
Sequence of human Vitamin D Receptor (VDR), VDR (gene 7421) (P11473 whole entry, looked up, the tested form may be a part): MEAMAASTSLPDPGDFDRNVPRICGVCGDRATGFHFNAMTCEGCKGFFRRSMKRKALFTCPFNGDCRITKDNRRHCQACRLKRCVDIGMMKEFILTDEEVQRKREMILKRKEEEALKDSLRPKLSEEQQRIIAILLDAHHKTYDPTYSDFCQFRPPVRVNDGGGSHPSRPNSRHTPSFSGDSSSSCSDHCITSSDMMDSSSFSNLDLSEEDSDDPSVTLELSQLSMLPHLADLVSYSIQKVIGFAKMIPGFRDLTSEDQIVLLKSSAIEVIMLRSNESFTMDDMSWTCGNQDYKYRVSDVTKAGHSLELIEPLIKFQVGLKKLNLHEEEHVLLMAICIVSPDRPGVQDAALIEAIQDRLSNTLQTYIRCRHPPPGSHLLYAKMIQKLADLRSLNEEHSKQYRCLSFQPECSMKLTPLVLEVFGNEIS
Procedure, shortened: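 Transactivation by an exogenous VDR-Gal4 chimera in transiently transfected HepG2 cells was measured as reporter transcript level 24 hours after chemical treatment. RT-PCR products were analysed by capillary electrophoresis and fitted in the positive direction relative to DMSO.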

[17] = read-out: Intercellular Adhesion Molecule 1 (ICAM1), ICAM1 (gene 3383); assay: BSK_3C_ICAM1: BioMAP Diversity Plus: 3C Assay for Intercellular Adhesion Molecule 1 (ICAM1) Biomarker Activity (AID 2283003); details: primary human endothelial cells (HUVEC); actives raise or lower the signal
Procedure, shortened: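 ICAM-1 levels measured by ELISA after HUVEC cultures in the 3C system had been dosed for 24 h. Gain or loss of signal relative to DMSO was fitted in both directions.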

[18] = biological target: human Retinoic Acid Receptor gamma (RARg), RARG (gene 5916) (UniProt P13631); assay: ATG_RARg_TRANS: Attagene TRANS-FACTORIAL HepG2 Assay for human Retinoic Acid Receptor gamma (RARg) (AID 2283009; active = hit-call score of the fitted dose curve at least 0.9, where 1 is the maximum)
Sequence of human Retinoic Acid Receptor gamma (RARg), RARG (gene 5916) (P13631 whole entry, looked up): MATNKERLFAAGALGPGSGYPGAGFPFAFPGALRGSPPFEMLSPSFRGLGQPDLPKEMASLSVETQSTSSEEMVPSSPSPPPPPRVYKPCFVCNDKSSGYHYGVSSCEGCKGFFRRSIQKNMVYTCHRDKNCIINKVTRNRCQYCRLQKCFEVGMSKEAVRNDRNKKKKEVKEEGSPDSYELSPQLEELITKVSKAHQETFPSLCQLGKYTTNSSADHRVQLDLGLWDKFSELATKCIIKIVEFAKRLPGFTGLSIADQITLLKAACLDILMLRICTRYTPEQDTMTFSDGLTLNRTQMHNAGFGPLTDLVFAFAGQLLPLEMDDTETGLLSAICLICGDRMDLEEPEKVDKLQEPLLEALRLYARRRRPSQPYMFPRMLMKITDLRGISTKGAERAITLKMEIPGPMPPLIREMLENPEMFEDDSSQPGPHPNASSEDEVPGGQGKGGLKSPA
Procedure, shortened: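 Transient transfection of HepG2 with multi-reporter constructs, then 24 h chemical treatment. Total RNA isolated, reverse-transcribed, PCR-amplified, fluorescently labelled and resolved by capillary electrophoresis; activity scored as mRNA induction versus DMSO.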

Measured: AC50

Sequence of E-selectin (Homo sapiens) (P16581 whole entry, looked up): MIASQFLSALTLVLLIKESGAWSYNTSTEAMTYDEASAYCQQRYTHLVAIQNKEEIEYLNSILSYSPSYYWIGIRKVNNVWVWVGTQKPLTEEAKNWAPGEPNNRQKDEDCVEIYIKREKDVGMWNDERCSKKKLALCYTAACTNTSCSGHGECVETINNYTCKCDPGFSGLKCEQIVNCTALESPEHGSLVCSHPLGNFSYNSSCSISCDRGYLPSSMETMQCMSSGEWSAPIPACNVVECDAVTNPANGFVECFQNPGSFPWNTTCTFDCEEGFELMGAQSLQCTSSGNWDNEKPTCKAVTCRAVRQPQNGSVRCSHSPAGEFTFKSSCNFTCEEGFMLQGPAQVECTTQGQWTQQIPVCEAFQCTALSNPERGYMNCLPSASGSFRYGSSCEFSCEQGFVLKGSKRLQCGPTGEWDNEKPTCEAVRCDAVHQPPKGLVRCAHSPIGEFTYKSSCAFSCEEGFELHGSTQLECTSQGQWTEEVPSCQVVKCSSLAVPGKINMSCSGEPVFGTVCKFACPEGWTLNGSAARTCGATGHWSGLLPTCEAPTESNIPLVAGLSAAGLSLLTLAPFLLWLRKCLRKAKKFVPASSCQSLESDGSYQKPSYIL

CCc1cccc(CC)c1N
active: [4] 100 µM
not listed: [12] | [13] | [14] | [15] | [16] | [17] | [18]
inactive: all other assays above

COCc1nnc(-c2ccc[n+]([O-])c2)n1-c1c(Cl)c(Cl)cc2[nH]c(=O)c(=O)[nH]c12
inactive: [1] | [2] | [3] | [12] | [6] | [7] | [9] | [13] | [11]

CCCCOC(=O)c1ccccc1
not listed: [3] | [5] | [8] | [15] | [16] | [17] | [18]
inactive: all other assays above

FC(F)C(F)(F)COCC1CO1 (stereo not drawn)
not listed: [2] | [4] | [5] | [8] | [10] | [17] | [18]
inactive: all other assays above

FC(F)(F)COC(OCC(F)(F)F)OCC(F)(F)F
not listed: [5] | [8] | [10] | [13] | [17] | [18]
inactive: all other assays above

OCCNCCO
inactive: [1] | [12] | [6] | [7] | [8] | [9] | [10] | [11]

NC(N)=O
inactive: [17] | [1] | [12] | [4] | [6] | [7] | [9] | [11]

Cc1nc(-c2ccccn2)ncc1C(=O)Nn1cc(C)c2cc(F)ccc21
active: [14] 7.87 µM | [2] 0.775 µM | [13] 20 µM
not listed: [3] | [4] | [12] | [15] | [17] | [18]
inactive: all other assays above

OC[C@H]1O[C@@](CO)(O[C@H]2O[C@H](CO)[C@@H](O)[C@H](O)[C@H]2O)[C@@H](O)[C@@H]1O
not listed: [2] | [3] | [5] | [13] | [16] | [17] | [18]
inactive: all other assays above

CCCCCCCCN(C)C
not listed: [5] | [8] | [10] | [13] | [14] | [15]
inactive: all other assays above

O=c1[nH]cnc2c1ncn2[C@H]1CC[C@@H](CO)O1
not listed: [4] | [15] | [16] | [17] | [18]
inactive: all other assays above

O=C(O)[C@H](O)[C@@H](O)C(=O)O
not listed: [2] | [8] | [10] | [16] | [17] | [18]
inactive: all other assays above

OCCOCCOCCO
not listed: [2] | [3] | [5] | [10] | [13] | [15] | [18]
inactive: all other assays above

COS(C)(=O)=O
not listed: [2] | [5] | [8] | [10] | [17] | [18]
inactive: all other assays above
